In PubChem BioAssay AID1159580 (chemical genetic matrix, 2015):
In all, about 5,500 compounds went through this assay and about 2,000 (36%) were called active. Roughly 18% stayed inconclusive and do not appear here. Cut-off read from the data, not from the text of the source: active = normalized growth mostly below about 0.91 (no sharp cut-off); inconclusive = no clear call, values can overlap the other calls; inactive = mostly above about 0.92. The list shows a part of the results.

Experiment: chemical genetic growth profiling, strain panel (AID 1159580);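 note: tested at 20 µM; growth read once vehicle control cultures reached saturation at 30 °C; 1 = growth at the plate median or of vehicle wells; lower values mean less growth of the strain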
Conditions: growth OD
[1] = S. cerevisiae deletion strains, locus YBR229C, strain ROT2, hits give low values
[2] = S. cerevisiae deletion strains, locus YDL101C, strain DUN1, hits give low values
[3] = S. cerevisiae deletion strains, locus YHR030C, strain SLT2, hits give low values
[4] = S. cerevisiae deletion strains, locus YLR039C, strain RIC1, hits give low values

Measured: normalized growth

COC(=O)C[C@H]1C(C)(C)C(OC(C)=O)[C@]2(O)C=C3C4CC(=O)O[C@@H](c5ccoc5)[C@]4(C)CCC3[C@@]1(C)C2=O (stereo partly specified)
inactive: S. cerevisiae deletion strains, locus YBR021W, strain FUR4, hits give low values 0.996 | [1] 1 | S. cerevisiae deletion strains, locus YCL029C, strain bik1, hits give low values 1.01 | S. cerevisiae deletion strains, locus YDL035C, strain GPR1, hits give low values 1 | S. cerevisiae deletion strains, locus YDL074C, strain BRE1, hits give low values 1 | [2] 1.01 | S. cerevisiae deletion strains, locus YDL134C, strain PPH21, hits give low values 1.02 | S. cerevisiae deletion strains, locus YDL185W, strain tfp1, hits give low values 1.02 | S. cerevisiae deletion strains, locus YDL192W, strain arf1, hits give low values 1 | S. cerevisiae deletion strains, locus YDR101C, strain arx1, hits give low values 1.01 | S. cerevisiae deletion strains, locus YDR162C, strain NBP2, hits give low values 1.01 | S. cerevisiae deletion strains, locus YDR318W, strain mcm21, hits give low values 1.01 | S. cerevisiae deletion strains, locus YDR388W, hits give low values 1 | S. cerevisiae deletion strains, locus YDR502C, strain sam2, hits give low values 1.02 | S. cerevisiae deletion strains, locus YER110C, hits give low values 1 | S. cerevisiae deletion strains, locus YER155C, strain BEM2, hits give low values 1 | S. cerevisiae deletion strains, locus YER167W, strain BCK2, hits give low values 1.01 | S. cerevisiae deletion strains, locus YGL078C, strain dbp3, hits give low values 1.02 | S. cerevisiae deletion strains, locus YGL086W, strain mad1, hits give low values 1 | S. cerevisiae deletion strains, locus YGL248W, strain PDE1, hits give low values 1 | S. cerevisiae deletion strains, locus YGR135W, strain pre9, hits give low values 1.02 | S. cerevisiae deletion strains, locus YGR252W, strain gcn5, hits give low values 0.975 | [3] 1.01 | S. cerevisiae deletion strains, locus YHR079C, strain IRE1 (second series), hits give low values 1.02 | S. cerevisiae deletion strains, locus YHR094C, strain hxt1, hits give low values 1.01 | S. cerevisiae deletion strains, locus YHR129C, strain ARP1, hits give low values 1 | S. cerevisiae deletion strains, locus YHR200W, strain rpn10, hits give low values 1.01 | S. cerevisiae deletion strains, locus YIL066C, strain RNR3, hits give low values 0.997 | S. cerevisiae deletion strains, locus YIL073C, strain SPO22, hits give low values 1.06 | S. cerevisiae deletion strains, locus YIL125W, strain kgd1, hits give low values 1.01 | S. cerevisiae deletion strains, locus YIR030C, strain dcg1, hits give low values 1 | S. cerevisiae deletion strains, locus YJL095W, strain BCK1, hits give low values 1.03 | S. cerevisiae deletion strains, locus YJL134W, strain LCB3, hits give low values 1 | S. cerevisiae deletion strains, locus YJL168C, strain set2, hits give low values 1.01 | S. cerevisiae deletion strains, locus YJL187C, strain SWE1 (second series), hits give low values 1.02 | S. cerevisiae deletion strains, locus YKL009W, strain mrt4, hits give low values 0.992 | S. cerevisiae deletion strains, locus YKL068W, hits give low values 1.01 | S. cerevisiae deletion strains, locus YKL085W, strain MDH1 (second series), hits give low values 1.01 | S. cerevisiae deletion strains, locus YKL085W, strain MDH1, hits give low values 1.01 | S. cerevisiae deletion strains, locus YKR001C, strain vps1, hits give low values 1.01 | [4] 1.02 | S. cerevisiae deletion strains, locus YLR058C, strain SHM2, hits give low values 1 | S. cerevisiae deletion strains, locus YLR102C, strain apc9, hits give low values 1.01 | S. cerevisiae deletion strains, locus YLR268W, strain sec22, hits give low values 1.01 | S. cerevisiae deletion strains, locus YLR330W, strain CHS5, hits give low values 1.01 | S. cerevisiae deletion strains, locus YLR371W, strain rom2, hits give low values 1.01 | S. cerevisiae deletion strains, locus YLR418C, strain cdc73, hits give low values 1.03 | S. cerevisiae deletion strains, locus YML016C, strain PPZ1, hits give low values 0.999 | S. cerevisiae deletion strains, locus YML032C, strain rad52, hits give low values 1.01 | S. cerevisiae deletion strains, locus YML124C, strain tub3, hits give low values 1.01 | S. cerevisiae deletion strains, locus YMR078C, strain ctf18, hits give low values 1.01 | S. cerevisiae deletion strains, locus YMR223W, strain ubp8, hits give low values 1.01 | S. cerevisiae deletion strains, locus YMR307W, strain GAS1, hits give low values 1.04 | S. cerevisiae deletion strains, locus YNL067W, strain RPL9B, hits give low values 1.02 | S. cerevisiae deletion strains, locus YNL153C, strain GIM3, hits give low values 1.02 | S. cerevisiae deletion strains, locus YNL233W, strain BNI4, hits give low values 1.02 | S. cerevisiae deletion strains, locus YNL250W, strain rad50, hits give low values 1.01 | S. cerevisiae deletion strains, locus YNL271C, strain bni1, hits give low values 1.01 | S. cerevisiae deletion strains, locus YNL298W, strain CLA4, hits give low values 1 | S. cerevisiae deletion strains, locus YNL307C, strain MCK1, hits give low values 1.01 | S. cerevisiae deletion strains, locus YNR052C, strain pop2, hits give low values 1.01 | S. cerevisiae deletion strains, locus YOL012C, strain htz1 0.877 | S. cerevisiae deletion strains, locus YOL147C, strain pex11, hits give low values 1.01 | S. cerevisiae deletion strains, locus YOR061W, strain CKA2, hits give low values 0.997 | S. cerevisiae deletion strains, locus YOR069W, strain VPS5, hits give low values 1 | S. cerevisiae deletion strains, locus YOR136W, strain idh2, hits give low values 1.02 | S. cerevisiae deletion strains, locus YOR144C, strain elg1, hits give low values 1 | S. cerevisiae deletion strains, locus YOR184W, strain ser1, hits give low values 0.999 | S. cerevisiae deletion strains, locus YOR316C, strain cot1, hits give low values 1.01 | S. cerevisiae deletion strains, locus YPR119W, strain clb2, hits give low values 1.02 | S. cerevisiae deletion strains, locus YPR141C, strain kar3, hits give low values 1.01 | S. cerevisiae deletion strains, locus YPR163C, strain tif3, hits give low values 1.01 | S. cerevisiae deletion strains, locus YPR167C, strain met16, hits give low values 1.01 | S. cerevisiae deletion strains, strain wtn01, hits give low values 0.991

COC(=O)c1csc2c(C(F)(F)F)cc(N3CCN(S(=O)(=O)c4ccc(C)cc4)CC3)nc12
inactive: S. cerevisiae deletion strains, locus YAL013W, strain DEP1, hits give low values 1.01 | [1] 1 | [2] 1 | S. cerevisiae deletion strains, locus YDR150W, strain NUM1, hits give low values 1.05 | S. cerevisiae deletion strains, locus YEL061C, strain CIN8, hits give low values 1.01 | S. cerevisiae deletion strains, locus YGR078C, strain PAC10, hits give low values 1.02 | [3] 1.16 | S. cerevisiae deletion strains, locus YHR087W, strain rtc3, hits give low values 1 | S. cerevisiae deletion strains, locus YJL187C, strain SWE1, hits give low values 1 | S. cerevisiae deletion strains, locus YJR043C, strain POL32, hits give low values 1.04 | S. cerevisiae deletion strains, locus YJR075W, strain HOC1, hits give low values 0.999 | S. cerevisiae deletion strains, locus YKL190W, strain CNB1, hits give low values 1.01 | [4] 1.01 | S. cerevisiae deletion strains, locus YLR058C, strain SHM2 (second series), hits give low values 1.01 | S. cerevisiae deletion strains, locus YLR085C, strain ARP6, hits give low values 1 | S. cerevisiae deletion strains, locus YLR262C, strain YPT6, hits give low values 1.13 | S. cerevisiae deletion strains, locus YML094W, strain GIM5, hits give low values 0.998 | S. cerevisiae deletion strains, locus YMR219W, strain ESC1, hits give low values 0.995 | S. cerevisiae deletion strains, locus YMR263W, strain SAP30, hits give low values 1.03 | S. cerevisiae deletion strains, locus YNL128W, strain TEP1, hits give low values 1 | S. cerevisiae deletion strains, locus YNL298W, strain CLA4 (second series), hits give low values 1.02 | S. cerevisiae deletion strains, locus YNL322C, strain KRE1, hits give low values 1 | S. cerevisiae deletion strains, locus YNR030W, strain Alg12, hits give low values 1.03 | S. cerevisiae deletion strains, locus YPL055C, strain LGE1, hits give low values 0.993 | S. cerevisiae deletion strains, locus YPL241C, strain CIN2, hits give low values 0.986 | S. cerevisiae deletion strains, locus YPR135W, strain CTF4, hits give low values 1.11 | S. cerevisiae strains, strain wild type, hits give low values 1.01
